# KB-3-1 cytotox – qHTS assay for MDR1-selective chemotherapeutics: Primary screen using the parental adenocarcinoma cell KB-3-1 | AID 1347075, 2019 | KB-3-1 viability, CellTiter-Glo ATP luminescence, 72 h | Potency, µM (top dose mostly 46.1 µM), most hits filed as cytotoxic | 1.4% of 400,000 active; also: % is scaled to controls: 0 for no effect and ±100 for the full control effect; nearly all actives have a fitted effect of over 60% in size
#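 Viability of parental KB-3-1 cells, measured by CellTiter-Glo luminescence, followed a 72 h incubation at 37 °C with pinned compounds in phenol-red-free DMEM containing 10% FBS.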
# HepG2 viability – qHTS for Inhibitors of TGF-b: Cytotox Counterscreen. HepG2 CAGA-GFP viability, ATP luminescence, 18 h. Potency, µM (top dose mostly 46.1 µM), for the others: at the highest dose activity change, negative = cytotoxicity, hits mostly cytotoxic. 0.76% of 410,000 active. AID 588856, 2011
#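 CellTiter-Glo luminescence gave cytotoxicity after 18 hours at 37 degrees C. The cells were HepG2 CAGA-GFP in 1% FBS DMEM, stimulated with 500 pg/mL TGF-beta after compound addition. %Activity was normalised to no-cell wells (complete cell-killing) and DMSO (no toxicity), and curves were fitted and classified.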
# KB-V1 MDR tox – qHTS assay for MDR1-selective chemotherapeutics: Primary screen using the drug-selected MDR subline cells KB-V1; 3.4% of 400,000 active; Potency, µM (highest dose often 46.1 µM), usual class: cytotoxic; AID 1347076, 2019; KB-V1 MDR cells viability, CellTiter-Glo, 72 h; also: % is scaled to controls: 0 for no effect and ±100 for the full control effect; nearly all actives have a fitted effect of over 60% in size
#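 Compound-treated KB-V1 multidrug-resistant cells, 72 h, 37 degrees C; viability by CellTiter-Glo. Fitted qHTS curves give the values.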
# TGFb SMAD3 inh – qHTS for Inhibitors of TGF-b. HepG2 CAGA-GFP TGF-b/SMAD3 reporter, GFP fluorescence, 18 h; TGF-beta stimulated, 500 pg/mL final. 1.2% of 410,000 active. Potency, µM (top dose mostly 46.1 µM), for the others: at the highest dose activity, negative = inhibition, hits mostly inhibitors; also: % is scaled to controls: 0 for no effect and ±100 for the full control effect; nearly all actives have a fitted effect of over 65% in size
#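 Read-out: total well GFP (ex488/em500-530) summed from mean per-cell fluorescence. Cells: HEPG2 CAGA-GFP, 1% FBS DMEM, 18 h at 37 degrees C with 500 pg/mL final TGF-beta. Unstimulated wells served as the full-inhibition control; stimulated DMSO wells = 0%.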
# ATXN2 expr inh – Primary qHTS for Inhibitors of ATXN expression. HEK-293 ATXN2-luciferase reporter, luminescence, 24 h. 0.72% of 360,000 active. Potency, µM (series often up to 57 µM), for the others: at the highest dose activity change, negative = inhibition, most hits filed as inhibitors; also: % is scaled to controls: 0 for no effect and ±100 for the full control effect; nearly all actives have a fitted effect of over 55% in size
#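 ATXN2-luciferase reporter cells (luciferase flanked by upstream and downstream ATXN2 gene portions) were treated 24 h at 37 °C with compounds at up to 57 uM. SteadyGlo luminescence gave expression; GF-AFC fluorescence gave viability.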
# S2 tox – Viability Counterscreen for Primary qHTS for Inhibitors of ATXN expression | AID 651635, 2014 | Potency, µM (highest dose often 56.7 µM), most hits filed as cytotoxic | S2 cells (HEK-293 line with an ATXN2-luciferase reporter) viability, CellTiter-Fluor protease fluorescence, 24 h | 0.49% of 400,000 active; also: nearly all actives have a fitted effect of over 40% in size
# Starred values were filed as active, the others as inactive; i = inactive; u = inconclusive; x = not tested or not shown; ! = repeats disagree. Most compounds without a hit are left out; they make up all but 5.9% or so of the library. Calls follow the shape of the dose curve; as a rule, active = well fitted curve in the direction sought with a large enough effect; inconclusive = small, poorly fitted or top-dose-only effect, or another doubt; inactive = no such curve, though single readings can be large; an effect the other way counts as inactive or inconclusive. Potency is read from the fitted curve at half-maximal effect.
SMILES,KB-3-1 cytotox,HepG2 viability,KB-V1 MDR tox,TGFb SMAD3 inh,ATXN2 expr inh,S2 tox
CCC(c1nnnn1-c1ccc2c(c1)OCCO2)N1CCN(C/C=C/c2ccccc2)CC1 (stereo not given),i,-11%,8.2µM*,u,-11%,u
CC#CCOC(=O)c1c(C)nc2sc3c(c2c1N)CCC(O)C3 (stereo not given),u,-5%,12µM*,23%,3%,i
N#Cc1ccc(-c2ccc(OCC(=O)NCCc3ccccc3)cc2)cc1,i,-15%,5.2µM*,-6%,-6%,i
Cc1cccc(NC(=O)c2ccc(N3CCCCC3)c([N+](=O)[O-])c2)n1,u,-24%,5.2µM*,-2%,24%,i
CCN(CC)CCNC(=O)c1cc2c(-c3ccc(Cl)cc3)nn(C)c2s1,u,-65%,u,11µM*,28µM*,x
COC(=O)c1cccc(S(=O)(=O)N(Cc2ccco2)Cc2cc3cc(OC)ccc3[nH]c2=O)c1,i,-8%,16µM*,-5%,0%,i
Cc1nc2nc(C)n(CCN3CCOCC3)c(=O)c2c(-c2cccc([N+](=O)[O-])c2)c1C(=O)CCCCCCCCCCN1CCC(c2ccccc2)(c2ccccc2)CC1,u,11µM*,7.3µM*,7.1µM*,u,x
Cc1ccccc1CN1CCc2c(OCC(=O)N3CCCCC3)cccc2C1=O,i,-31%,u,u,-20%,i
COCCn1c(SCC(=O)N2CCc3ccccc3C2)nc2cc(Cl)ccc2c1=O,u,-5%,1.8µM*,-10%,-8%,u
COc1ccc(-c2cc(CNc3nc(NC(C)C)nc4cc(-c5ccccc5)sc34)on2)cc1,u,-97%,21µM*,u,u,u
COc1ccccc1N(Cc1ccccc1)S(=O)(=O)c1cccc(C(=O)Nc2cc(C)ccn2)c1,16µM*,-11%,i,0%,u,u
C=CC[C@H](CC(=O)N(CCO)Cc1ccccc1)C(=O)N[C@@H](COC(=O)[C@H](CC=C)CC(=O)OC(C)(C)C)Cc1c[nH]c2ccccc12,u,-26%,u,u,u,u
CC(C)(C)c1ccc(NC(=S)NCc2cccnc2)cc1,i,-22%,i,-35%,-4%,i
CCN1CCN(C(c2ccccc2Cl)c2c(O)cc(C)n(Cc3ccco3)c2=O)CC1 (stereo not given),i,4%,i,-3%,x,x
CCC(CC)C(=O)N(C)c1c(C)nc2c(OCc3ccc(F)c(F)c3)cccn12,i,-31%,i,-12%,-15%,i
Cc1csc(SCC(=O)Nc2nc(-c3ccccc3)cs2)n1,i,3%,i,6%,32%,i
CCc1nc2ccc(C(=O)NCCc3ccc(SC)cc3)cc2nc1CC,i,-1%,i,-19%,x,x
CC(C)(CNS(=O)(=O)c1ccc2c(c1)OCCO2)N1CCOCC1,i,-11%,i,7%,x,i
Cc1cccc(C)c1Nc1nnc(SCc2nc3ccccc3s2)s1,i,-18%,16µM*,-4%,60%,i
O=C(O)CCS(=O)(=O)c1nc(-c2cccs2)cc(C(F)(F)F)n1,i,-26%,i,u,24%,i
CCC(C)NC(=O)Cn1ncc2c(C)n(Cc3ccc(F)cc3)c(C)c2c1=O (stereo not given),i,-7%,i,0%,x,x
Cc1cccc(CNC(=O)c2c3n(c(C)cc2=O)-c2ccccc2SC(c2ccsc2)C3)n1 (stereo not given),x,x,x,x,x,i
Cc1sc(NC(=O)CCl)c(C(=O)c2ccccc2)c1C,u,13µM*,i,u,u,u
Cc1ccc(NC(=O)c2cc(S(=O)(=O)N3CCOCC3)ccc2F)c(C)c1,i,7%,13µM*,-4%,15%,i
CCCC(=O)NC(NC(=S)Nc1ccc(S(N)(=O)=O)cc1)C(Cl)(Cl)Cl (stereo not given),i,-31%,i,-1%,3%,i
SMILES,KB-3-1 cytotox,HepG2 viability,KB-V1 MDR tox,TGFb SMAD3 inh,ATXN2 expr inh,S2 tox
Cc1cccc2nc(-c3ccccn3)c(Nc3ccc(F)cc3)n12,i,-53%,u,u,18µM*,x
Cc1cccc(-n2c(-c3ccccc3)cn3c4c(=O)[nH]c(=O)n(C)c4nc23)c1,i,-39%,u,9%,6%,i
Cc1cc(NC(=O)c2cncc(Br)c2)ccc1NC(=O)c1cc2ccccc2o1,u,-24%,u,-14%,u,16µM*
O=S(=O)(Nc1ccc(C(O)(C(F)(F)F)C(F)(F)F)cc1)c1ccc(Cl)c2nonc12,u,20µM*,u,u,18µM*,x
CCn1c(N2CCN(S(=O)(=O)CC)CC2)nc2ccccc21,i,0%,u,6%,3%,i
CCCCNC(=O)c1cc(-c2ccc(OC)cc2)on1,i,-15%,i,0%,15%,i
COc1ccc(C2C(Oc3ccccc3)C(=O)N2c2cc(C)ccc2C)cc1OC (stereo not given),i,-20%,6.5µM*,9%,1%,i
CCOc1ccccc1NC(=O)c1ccccc1-c1nc(-c2ccccc2)no1,u,-25%,8.2µM*,-19%,-23%,i
O=C(O)c1ccc(N/N=C/c2cn(Cc3ccccc3F)c3ccccc23)cc1,u,-21%,i,11µM*,104%,i
COC(=O)c1cc(=O)n(Cc2ccc3c(c2)OCO3)c(=Nc2ccc(F)cc2)s1,u,-26%,i,0%,-30%,i
Cn1nc(-c2ccc(F)cc2)nc2c(=O)n(C)c(=O)nc1-2,2.9µM*,0.89µM*,5.2µM*,0.89µM*,x,x
CN(Cc1ccc(OC(F)F)cc1)C(=O)c1cccc(S(=O)(=O)N2CCN(c3ccccc3)CC2)c1,7.3µM*,-14%,i,-32%,-31%,u
CCOC(=O)c1c(C)n(C)c2ccc(OCC(O)CN3CCCCCC3)cc12 (stereo not given),i,-36%,i,-16%,-30%,18µM*
CCOC(=O)C1=C(c2ccccc2)N=c2s/c(=C\c3cccc(O)c3)c(=O)n2C1c1cccs1 (stereo not given),i,14µM*,i,u,u,u
O=C(CN1CCCCCCC1)Nc1ccc(Cl)cc1Cl,i,-14%,i,-22%,18%,i
c1ccc(OCCSc2nc3ccccc3[nH]2)cc1,i,-12%,i,-19%,38%,i
Cc1cnc(N2CCC(C(N)=O)CC2)nc1-c1cccc(N(C)C)c1,i,x,i,x,x,x
O=C1Nc2ccc(Br)cc2C1(O)c1ccccc1 (stereo not given),i,0%,i,-6%,9%,i
COc1ccc(-c2cn3c(n2)sc2cc(C(=O)NCc4ccccc4)ccc23)cc1,x,-12%,x,-16%,x,x
CCOC(=O)c1c(CC(C)C)csc1NC=O,16µM*,-19%,4.6µM*,-1%,-3%,i

# Bioassay records deposited in PubChem BioAssay by National Center for Advancing Translational Sciences (NCATS).
